# IL-1B inflam inh: inflammasome signaling inhibition, IL-1 beta readout; THP-1 LPS/ATP IL-1B secretion, AlphaLISA, 16 h; stronger effect = lower value; activity change, % at 57.5 µM; hit rate 4.7% among 360,000; in the data active = activity change below about -50%; inconclusive = mostly about -30% to -49%; also: % is scaled to controls: 0 for no effect and ±100 for the full control effect
#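 Secreted IL-1B measured by AlphaLISA bead assay after 16 h compound exposure of THP-1 cells; compounds (final up to 57.5 uM) added 1 h before LPS (250 ng/mL) and ATP (1.25 mM) stimulation; lower signal means less secretion.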
# ATXN2 expr inh: ATXN2 expression inhibition; HEK-293 ATXN2-luciferase reporter, luminescence, 24 h; Potency, µM (titrated, usually from 57 µM), without a hit: top-dose activity change, negative = inhibition, most hits filed as inhibitors; hit rate 0.72% among 360,000; also: potency is read from the fitted curve at half-maximal effect; % is scaled to controls: 0 for no effect and ±100 for the full control effect; nearly all actives have a fitted effect of over 55% in size
#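 qHTS (up to 57 uM final) was run with 24 h compound exposure of reporter cells at 37 °C. Each well was multiplexed: SteadyGlo luminescence measured ATXN2-luciferase expression after a fluorogenic Gly-Phe-AFC viability readout (25 uM final).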
# D3 ag: activates the human D3 dopamine receptor | max activation, % | AID 652048 | hit rate 0.58% among 410,000 | P35462 | D3R DiscoveRx beta-arrestin cells, luminescence, 90 min; in the data active = max activation above about 30%; also: 0% is about no effect
# Target sequence (P35462 whole entry, looked up): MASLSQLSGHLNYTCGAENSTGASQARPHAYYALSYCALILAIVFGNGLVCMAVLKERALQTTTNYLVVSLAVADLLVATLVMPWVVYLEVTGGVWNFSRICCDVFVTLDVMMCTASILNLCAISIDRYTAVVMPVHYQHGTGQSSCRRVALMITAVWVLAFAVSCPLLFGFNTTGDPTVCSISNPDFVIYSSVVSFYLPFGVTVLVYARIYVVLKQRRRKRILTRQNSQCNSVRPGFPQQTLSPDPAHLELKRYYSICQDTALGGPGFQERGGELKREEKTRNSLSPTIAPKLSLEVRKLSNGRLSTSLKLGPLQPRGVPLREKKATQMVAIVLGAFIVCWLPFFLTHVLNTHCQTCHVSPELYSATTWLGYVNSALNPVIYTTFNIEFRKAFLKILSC
#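 Agonist-mode cell screen: cells plated at 1500/well and incubated overnight at 37 °C, then exposed to library compounds for 90 min at 37 °C. Detection reagent was added for 30–60 min at room temperature, and luminescence was read.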
# D3 antag: blocks the human D3 dopamine receptor; D3R cells, DiscoveRx beta-arrestin luminescence, antagonist mode; stronger effect = lower value; max response, negative = inhibition, %; hit rate 2.5% among 360,000; AID 652054; in the data active = max response below about -50%; inconclusive = no clear call, values can overlap the other calls; also: % is scaled to controls: 0 for no effect and ±100 for the full control effect
#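 Cells plated overnight at 1500 cells/well, then exposed to library compounds with dopamine controls for 90 minutes at 37 degrees C. DiscoveRx reagent added for 30–60 minutes at room temperature; luminescence read, quantitative HTS format.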
# Integrin act MD: integrin-mediated muscular dystrophy alleviation activation | alpha7betagal myoblasts, beta-gal FDG fluorescence, 48 h | hit rate 0.064% among 350,000 | Potency, µM (doses to about 38.3 µM), for inactives: top-dose activation, usual class: activators | AID 624291;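 also: potency is read from the fitted curve at half-maximal effect; 100% = response of the positive control SU9516; nearly all actives have a fitted effect of over 60% in size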
#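 alpha7betagal+/- myoblasts (passage 13, 250/well) treated 48 h at 37C with compounds at 1:260 dilution of DMSO stock. Lysed, then beta-galactosidase activity read as FDG fluorescence (ex 480/em 540) after 30 min, with pre-read for autofluorescence.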
# ATXN viability: cell viability loss in ATXN counter-screen. S2 cells (HEK-293 line with an ATXN2-luciferase reporter) viability, CellTiter-Fluor protease fluorescence, 24 h. Potency, µM (doses to about 56.7 µM), hits mostly cytotoxic. hit rate 0.49% among 400,000; also: potency is read from the fitted curve at half-maximal effect; nearly all actives have a fitted effect of over 40% in size
# An asterisk follows results filed as active; i = inactive; ? = inconclusive; . = no result given. A selection: hits, their analogues and other compounds. The true share with any hit is near 7%. Unless noted, calls follow the shape of the dose curve; as a rule, active = well fitted curve in the direction sought with a large enough effect; inconclusive = small, poorly fitted or top-dose-only effect, or another doubt; inactive = no such curve, though single readings can be large; an effect the other way counts as inactive or inconclusive.
SMILES,IL-1B inflam inh,ATXN2 expr inh,D3 ag,D3 antag,Integrin act MD,ATXN viability
CC(C)NS(=O)(=O)c1ccc(CCC(=O)N2CCC(C(N)=O)CC2)cc1,23.5,0.0%,3.1,4.8,-22.0%,i
O=C(NCc1ccccc1)C(=O)NCC(c1cccs1)S(=O)(=O)c1ccccc1 (centres undefined),.,-9.5%,-9.1,.,.,i
CC(Nc1nc(-c2cccc(Br)c2)cs1)c1nc2cc(Cl)c(N3CCCCC3)cc2n1CCOCCO (centres undefined),-54.8*,-19.3%,-10.7,-15.5,-36.8%,?
COC(=O)CSc1nnc(-c2ccccn2)n1N,-16.4,-1.1%,8.3,9.7,4.3%,i
O=C(Oc1ccc(N2C(=O)CCC2=O)cc1)c1ccccc1,9.1,-7.9%,0.0,-28.6,?,i
CN1CC[C@@]2([C@@]34CCN(C)C3Nc3ccccc34)c3ccccc3NC12 (some centres undefined),-9.6,-5.8%,-5.1,4.4,-7.0%,i
CCc1c(C)c2ccc(OCC(=O)OC(C)C)c(C)c2oc1=O,-14.3,26.4%,40.8*,56.5,-52.0%,i
Cc1cc(C)nc(SCC(=O)Nc2ccc3c(c2)OCO3)n1,-83.0*,1.4%,-18.3,5.0,-7.3%,i
CCc1nc2ccccc2c(C(=O)OCC(=O)Nc2ccc(NC(C)=O)cc2)c1C,-8.4,?,-19.9,3.5,-21.7%,i
Cc1cc(NC(=O)COC(=O)C2CCN(S(=O)(=O)c3c(Cl)cccc3Cl)CC2)no1,24.4,5.2%,3.9,2.4,-4.1%,i
COc1cc(NC(=O)CN2C(=O)COc3ccc(S(=O)(=O)N4CCCCC4)cc32)cc(OC)c1,0.0,6.6%,5.1,1.1,-28.2%,i
NC(=S)N/N=C/c1ccc(C23CC4CC(CC(C4)C2)C3)cc1,16.2,?,-27.7,-88.8*,15.0%,i
COc1cc(-c2noc(CCC(=O)Nc3cccnc3)n2)cc(OC)c1OC,-15.0,8.0%,1.0,24.8,8.7%,i
C=C1C[C@H](O[C@@H]2O[C@H](CO)[C@@H](O)[C@H](O)[C@H]2O)[C@@H]2[C@H](OC(=O)[C@H]2C)[C@H]2[C@H](C)[C@@H](O)C[C@@H]12,16.0,1.4%,1.6,-1.9,-7.6%,i
CC1CCN(CCCNC(=O)c2cc3c(=O)n(C)c4ccccc4c3n2C)CC1,-66.4*,-10.6%,-16.4,-83.4*,?,?
Cc1ccc(N(Cc2ccccc2)C(=O)CSC(C)C(=O)Nc2cc(C)on2)cc1 (centres undefined),12.6,.,-1.6,-21.2,18.3%,i
COc1ccc(C(=O)Nc2nc(-c3cccs3)cs2)cc1,-72.0*,1.0%,3.3,-11.4,1.9%,?
Cc1ccc(N(NC(=O)C(O)(c2ccccc2)c2ccccc2)C(=O)CCl)cc1,-97.7*,28.2µM*,1.7,3.0,-56.7%,17.8µM*
COc1ccccc1NC(=O)N1CCc2[nH]c3ccc(F)cc3c2C1,?,-13.0%,-9.1,-7.3,16.0%,i
COc1ccc(C)cc1NC(=O)CN1CCN(c2ccccc2F)CC1,-4.2,-8.9%,-9.2,-69.5*,-15.6%,i
CC(=O)OCCCNc1cc(Sc2ccc(Cl)cc2)c2nonc2c1[N+](=O)[O-],?,?,-18.3,-118.5*,-49.9%,?
Cc1cc(C)nc(NC(=O)c2cc3ccccc3o2)n1,-18.8,20.4%,-0.9,-10.6,15.1%,i
O=C(Nc1ccc2c(c1)Cc1ccccc1-2)c1ccco1,-24.0,64.3%,3.8,-97.8*,?,i
O=C(O)COc1ccc(C(=O)c2ccccc2)cc1,11.9,.,3.6,-1.1,16.9%,i
CC(=O)n1cc(C(C[N+](=O)[O-])SCCN)c2ccccc21 (centres undefined),-97.4*,?,-0.4,-14.6,-36.8%,.
SMILES,IL-1B inflam inh,ATXN2 expr inh,D3 ag,D3 antag,Integrin act MD,ATXN viability
Cc1ccc(S(=O)(=O)N(C)C[C@H]2OCCCC[C@H](C)Oc3ccc(NC(=O)Nc4cccc5ccccc45)cc3C(=O)N([C@@H](C)CO)C[C@H]2C)cc1,4.2,3.6%,-2.7,12.7,-0.1%,i
COc1ccc(CCNC(=O)CCC(=O)Nc2ccc3nc(N4CCN(C)CC4)cc(C)c3c2)cc1OC,-2.7,.,-4.4,0.0,24.8%,i
CCOc1ccc(NC(=O)Nc2nc(SCC)ns2)cc1,10.0,-0.3%,1.2,29.8,-9.7%,i
O=C(COC(=O)c1nc(Cl)c(Cl)c(Cl)c1Cl)c1ccc[nH]1,-102.6*,10.6%,17.6,-1.2,-51.9%,i
COc1ccc(OC)c(-c2csc(NC(=O)Cc3ccc(OC)c(OC)c3)n2)c1,-13.4,-25.8%,6.7,28.3,-4.7%,i
COc1ccc2ccc3c(c2c1)N=C[C@]1(O3)N(C)c2ccccc2C1(C)C,-25.5,-16.4%,-2.1,-70.3*,-53.5%,i
Cc1cc(N)n(-c2nc(-c3cccnc3)nc3ccccc23)n1,?,8.2%,4.9,46.3,21.5%,i
Cc1ccc(C(C)C)c(OCCCCCN2CCOCC2)c1,-12.8,-13.7%,-16.6,-51.9*,8.9%,i
COC(=O)N1C(=O)[C@](c2ccsc2)(C(C)C)N1C(=O)OC,-98.8*,-13.9%,-22.8,?,-0.4%,i
CN(C)Cc1ncccc1Oc1nc2cc(-c3cccc(Cl)c3)sc2c(=O)n1C,?,-26.2%,-1.7,3.9,.,i
CCOC(=O)c1c(C)n(C)c2ccc(OC(=O)c3ccoc3)cc12,-7.1,-0.3%,-3.5,-3.2,-5.3%,i
Cc1nc2ccccc2c(=O)n1-c1cccc(NS(=O)(=O)c2ccccc2)c1,-10.6,10.1%,0.0,4.6,5.4%,i
CC12CCC(C(=O)NCCc3ccccc3)(OC1=O)C2(C)C (centres undefined),9.8,2.5%,2.1,3.1,-35.2%,i
Cc1ccccc1C(=O)NC1CCCN(Cc2ccccc2F)C1 (centres undefined),-4.9,.,-0.3,10.9,6.5%,i
Fc1ccc(C2Nc3cccc4cccc(c34)N2)cc1,-18.2,0.6%,-3.6,-74.9*,17.4%,i
CCn1nc(C)cc1C(=O)OCC(=O)c1ccc(Cl)cc1,6.0,-11.8%,8.6,5.5,-7.8%,i
CC(=O)Nc1cccc(-c2ccnc3c2CC(C)(C(=O)Nc2ccc(C(C)C)cc2)O3)c1 (centres undefined),-60.3*,?,-9.1,8.0,.,?

# Assay outcomes deposited in PubChem by National Center for Advancing Translational Sciences (NCATS).
